From PubChem BioAssay AID588517 (NMMLSC, 2011) come the findings set out here.

Screen size: about 1,700 compounds; about 65 (4%) were called active. Not all results are given here. Values without a mark were called inactive.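 How the source made its calls: active means fluorescence ratio to DMSO above its plate's cutoff, the plate mean ratio plus 5 SD (cut at about 210% in these data); inactive means the rest.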

This assay in a line: compound autofluorescence in empty-vector yeast, confirmation, artefact control for antifungal efflux pump inhibitor project, S. cerevisiae AD/pABC3, flow cytometry, Cherry Pick1 set (AID 588517).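 Further: unstained yeast with no Nile Red so the signal is compound autofluorescence.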 To be noted: at 10 µM, stronger effect = higher value.
Turning to `O=C(Nc1ccc(NC(=O)c2cccs2)cc1)c1ccc2ccccc2c1`, the fluorescence ratio to DMSO is 109%.

Turning to `Cc1ccc(/C=C(\C#N)C(=O)Nc2cccc3ncccc23)o1`, the fluorescence ratio to DMSO is 98.6%.

For `CCCCN1C(=O)/C(=C/C=C2/C=Cc3ccccc3N2CC)SC1=S`, the fluorescence ratio to DMSO was 68.5%.

Regarding `CCCc1nc(N2CCN(C)CC2)c2sc(=S)n(-c3ccccc3)c2n1`, the fluorescence ratio to DMSO is 99.3%.

`COc1cccc(-c2sc3ccc(OC)cc3c2-c2ccc(OCCN3CCCCC3)cc2)c1`: the fluorescence ratio to DMSO was 103%.

For `Cc1csc(NC(=O)c2ccc(-c3ccc(Cl)cc3Cl)o2)n1`, the fluorescence ratio to DMSO is 96.6%.

Take `CC12CCC(C(=O)N(c3cccc(Cl)c3)C1=O)C2(C)C` (stereo unspecified): the fluorescence ratio to DMSO was 102%.

As for `O=C(NCc1ccccc1)C(=O)NCC1OCCN1S(=O)(=O)c1ccc(Br)cc1` (stereo unspecified), the fluorescence ratio to DMSO was 90.8%.

In the case of `CCc1ccc(NC(=O)Cn2ncn3c(cc4ccccc43)c2=O)cc1`, the fluorescence ratio to DMSO is 105%.

Regarding `CN=C(c1ccccc1)c1c(C)cccc1C`, the fluorescence ratio to DMSO was 103%.

For `Cc1cc(C(=O)Nc2ccc(C)c(S(=O)(=O)N3CCOCC3)c2)c2ccccc2n1`, the fluorescence ratio to DMSO is 91.8%.

In the case of `Cc1ccc(OCc2cc(C(=O)N(C)CCc3ccccc3)no2)cc1C`, the fluorescence ratio to DMSO is 106%.

As to `CCCc1nnc(SCC(=O)Nc2ccc(C(=O)OCC)cc2)o1`, the fluorescence ratio to DMSO was 116%.

As for `O=C(Cn1c(COc2ccccc2)nc2ccccc21)Nc1cc(Cl)c(Cl)cc1Cl`, the fluorescence ratio to DMSO was 93.4%.

In the case of `Cc1nn(C)cc1C(=O)Nc1ccccc1Br`, the fluorescence ratio to DMSO is 85.7%.

Regarding `Cc1cccc(NC(=O)COc2ccccc2C)n1`, the fluorescence ratio to DMSO is 95%.

Consider `CC1CCc2c(sc(NC(=O)c3ccc(Cn4cc(Br)cn4)o3)c2C(N)=O)C1` (stereo unspecified), for which the fluorescence ratio to DMSO is 100%.

With `C=CCC[C@@H](Cc1ccc(F)cc1)C(=O)OC[C@H](Cc1c[nH]c2ccccc12)NC(=O)[C@@H](CC=C)CC(=O)N(CCO)Cc1ccccc1`, the fluorescence ratio to DMSO is 92.1%.

Regarding `CN(C)S(=O)(=O)c1cc(C(=O)Nc2ccn(C)n2)c(Cl)cc1Cl`, the fluorescence ratio to DMSO is 93.7%.

Consider `O=C(/C=C/c1c(Cl)cccc1Cl)NCc1ccccc1`, for which the fluorescence ratio to DMSO is 98.2%.

On to `C/C(N)=C(/C#N)C(=O)COC(=O)c1cc(-c2cccc(Br)c2)nc2ccccc12`, for which the fluorescence ratio to DMSO is 110%.

For `COc1ccc2sc(-c3ccccc3OC)c(-c3ccc(OCCN4CCCC4)cc3)c2c1`, the fluorescence ratio to DMSO is 112%.

On to `COc1ccc(C(=O)NC2CC(C)(C)Cc3c2cnn3-c2ccccc2)c(OC)c1` (stereo unspecified), for which the fluorescence ratio to DMSO is 100%.

`Cc1ccc(Cn2c(C)nc3c(c2=O)c2nc4ccccc4nc2n3Cc2ccco2)cc1`: the fluorescence ratio to DMSO was 105%.

Regarding `Cc1ccc(N=C2NC(=O)/C(=C/C=C/c3ccco3)S2)cc1C`, the fluorescence ratio to DMSO was 104%.

For `Cc1c(CCOC(=O)CC23CC4CC(CC(C)(C4)C2)C3)sc[n+]1Cc1ccc([N+](=O)[O-])cc1`, the fluorescence ratio to DMSO is 106%.

With `CCNc1c(NS(=O)(=O)c2ccc(C3CCCCC3)cc2)c(=O)oc2ccccc12`, the fluorescence ratio to DMSO was 94%.

As for `Cc1ccc(Cn2nnc3c(=O)[nH]c(C4CCN(S(=O)(=O)/C=C/c5ccccc5)CC4)nc32)cc1`, the fluorescence ratio to DMSO was 110%.

`CSCCC(NC(=O)COc1ccccc1)C(=O)OCCOc1ccc(Br)cc1` (stereo unspecified): the fluorescence ratio to DMSO is 93.4%.

For the compound `O=S(=O)(c1ccccc1)N1CCc2ccccc21`, the fluorescence ratio to DMSO was 163%.

In the case of `CC(/C=C/c1ccccc1)=N\NC(=O)C1CC1(C)c1ccccc1` (stereo unspecified), the fluorescence ratio to DMSO is 94.4%.

As for `COc1ccc2[nH]c3c(C)c4cc[n+](C)cc4c(C)c3c2c1`, the fluorescence ratio to DMSO was 115%.

Turning to `COc1ccc(/C=C(\C#N)c2c[nH]c3ccccc23)cc1`, the fluorescence ratio to DMSO was 106%.

Consider `COc1ccc(NC(=S)N2CCc3cc(OC)c(OC)cc3C2)cc1`, for which the fluorescence ratio to DMSO was 102%.

Regarding `NNC(=O)COc1ccc(C2SCCS2)cc1`, the fluorescence ratio to DMSO was 85.2%.

As for `CCNC(=O)c1c(O)c2cccc3c2n(c1=O)CC3`, the fluorescence ratio to DMSO is 83.8%.

For `COc1ccc(C(=O)C2CCCN(Cc3cccn3-c3ccccn3)C2)c(C)c1` (stereo unspecified), the fluorescence ratio to DMSO is 109%.

As for `COc1ccc(C(=O)NC(=S)Nc2ccc(N3CCCC3)cc2)cc1OC`, the fluorescence ratio to DMSO was 102%.

In the case of `O=C(CSc1nnc(-c2cccnc2)n1Cc1ccco1)c1ccc(Cl)c(Cl)c1`, the fluorescence ratio to DMSO was 104%.

Consider `O=C1NC(=O)C2C1C(c1ccc([N+](=O)[O-])cc1)=NN2Cc1ccccc1` (stereo unspecified), for which the fluorescence ratio to DMSO was 152%.

With `Cc1cc(C)cc(NC(=O)C(OC(=O)c2ccc(O)cc2)c2ccccc2)c1` (stereo unspecified), the fluorescence ratio to DMSO was 103%.

Regarding `CCOc1ccc(/C=C2\SC(=S)N(NC(=O)c3ccncc3)C2=O)cc1OC`, the fluorescence ratio to DMSO was 100%.

For the compound `CC(/C=N/NC(=O)c1cc(-c2ccc3ccccc3c2)n[nH]1)=C\c1ccco1`, the fluorescence ratio to DMSO is 88.7%.

With `CCOc1ccccc1/C=c1\sc2nc(-c3ccco3)nn2c1=O`, the fluorescence ratio to DMSO was 126%.

In the case of `C[n+]1ccc(/C=C/c2c[nH]c3ccccc23)cc1`, the fluorescence ratio to DMSO was 385% (active).

For the compound `CCCCCCCCCCCCCCCC(=O)OC/C=C(C)/C=C/C=C(C)/C=C/C1=C(C)CCCC1(C)C`, the fluorescence ratio to DMSO is 106%.

With `Cc1cc(/C=N/NC(=O)CC2(C)OCCO2)c(C)n1-c1ccc(Cl)c(Cl)c1`, the fluorescence ratio to DMSO was 102%.

As to `CCOC(=O)c1c(NC(=S)NC(=O)c2ccco2)sc2c1CCCC2`, the fluorescence ratio to DMSO was 81.2%.

On to `CCn1c(/C=C/c2ccc([N+](=O)[O-])o2)nc2ccccc2c1=O`, for which the fluorescence ratio to DMSO was 431% (active).

`Cc1ccc2c(c1)NC(=O)[C@@]1(C)[C@@H](c3ccccc3)[C@H]3COc4ccc(Cl)cc4[C@@H]3N1C2=O`: the fluorescence ratio to DMSO is 103%.

Turning to `COc1ccc(S(=O)(=O)N2CCOC2CNC(=O)C(=O)NCc2ccc(F)cc2)cc1` (stereo unspecified), the fluorescence ratio to DMSO is 113%.

`CC(C)C(=O)N1CCC2(CC1)Oc1ccc(F)cc1C(=O)C21CC(c2ccccc2)=NO1` (stereo unspecified): the fluorescence ratio to DMSO is 97.8%.

On to `CCCCCC(=O)Nc1ccc(C(=O)N/N=C/c2ccc([N+](=O)[O-])cc2)cc1`, for which the fluorescence ratio to DMSO was 103%.

`CN1CCN(S(=O)(=O)c2ccc(NC(=S)NC(=O)C3CC3)cc2)CC1`: the fluorescence ratio to DMSO is 106%.

For the compound `CC[n+]1cc(C)ccc1/C=C/c1ccc(N(C)C)cc1`, the fluorescence ratio to DMSO was 1680% (active).

As for `CCOc1ccc2nc(Cl)c(C3CC(c4ccccc4)=NN3C(=O)c3cccs3)cc2c1` (stereo unspecified), the fluorescence ratio to DMSO is 95.5%.

Regarding `CCOC(=O)CNC(=O)CSc1nnnn1-c1cc(C)ccc1C`, the fluorescence ratio to DMSO was 101%.

`Cc1ccc2[nH]c3c(=O)n(CC(=O)NCCc4ccc(Cl)cc4)ncc3c2c1`: the fluorescence ratio to DMSO was 107%.

For `O=C(Cc1ccc(Br)cc1)N1CCN(c2ccccn2)CC1`, the fluorescence ratio to DMSO was 98.2%.

Take `CCCCOc1ccc(C(=O)NCC(=O)OCC(=O)c2c(N)n(C)c(=O)n(C)c2=O)cc1`: the fluorescence ratio to DMSO is 97.6%.

For `O=C(CNC(=O)c1ccc(-c2ccccc2)cc1)OCc1ccc(Cl)cc1`, the fluorescence ratio to DMSO was 110%.

In the case of `COc1ccc(-c2sc3ccccc3c2-c2ccc(OCCN3CCOCC3)cc2)cc1`, the fluorescence ratio to DMSO was 108%.

With `CSCCC(NS(=O)(=O)c1ccc(C)cc1)C(=O)N1CCCC1` (stereo unspecified), the fluorescence ratio to DMSO was 90.1%.

Turning to `O=C(CCCCCn1c(=O)[nH]c2ccccc2c1=O)NCCc1c[nH]c2ccccc12`, the fluorescence ratio to DMSO is 110%.

On to `CCOc1ccc(C2/C(=C(/O)c3ccc4c(c3)CC(C)O4)C(=O)C(=O)N2CCCn2ccnc2)cc1` (stereo unspecified), for which the fluorescence ratio to DMSO is 107%.

With `COc1cccc(NC(=O)CN(C)C(=O)/C=C/c2cc(OC)ccc2OC)c1`, the fluorescence ratio to DMSO is 91.9%.

In the case of `Cc1nn(C)cc1N1C(=O)c2cccc3c(N)ccc(c23)C1=O`, the fluorescence ratio to DMSO was 111%.

Take `COc1ccccc1CSc1ncc(-c2ccc([N+](=O)[O-])cc2)[nH]1`: the fluorescence ratio to DMSO is 110%.

`O=C(OCc1ccc(-c2ccccc2)cc1)c1cccc(O)c1`: the fluorescence ratio to DMSO is 116%.

For the compound `O=C(CN1C(=O)C2C3CCC(C3)C2C1=O)Oc1ccc2ccccc2c1` (stereo unspecified), the fluorescence ratio to DMSO is 107%.

On to `COc1ccc(C(=O)NC2CCCc3c2cnn3-c2cccc(C)c2C)c(OC)n1` (stereo unspecified), for which the fluorescence ratio to DMSO was 92.9%.

Take `COc1ccccc1/C=C/C=N/n1c(-c2ccc(Cl)cc2Cl)n[nH]c1=S`: the fluorescence ratio to DMSO was 101%.

On to `COc1ccccc1NC(=O)C1CCCN1S(=O)(=O)c1ccc(Cl)cc1` (stereo unspecified), for which the fluorescence ratio to DMSO was 108%.

On to `Cc1oc2cc3oc(=O)ccc3cc2c1C`, for which the fluorescence ratio to DMSO is 104%.

For the compound `Cc1nc2c(C(=O)NCc3ccc4c(c3)OCO4)c[nH]n2c(=O)c1Cc1ccccc1F`, the fluorescence ratio to DMSO is 84.3%.

In the case of `O=C(Cc1ccccc1)NCC1OCCc2ccccc21` (stereo unspecified), the fluorescence ratio to DMSO is 109%.
